According to PubChem BioAssay (NCATS):
Results filed as inconclusive are left out. Values without a mark were called inactive. Calls come from the whole dose curve; as a rule, active = well fitted inhibition curve with a large enough effect; inconclusive = small, poorly fitted or top-dose-only effect; inactive = flat fitted curve, though single readings scatter.

What follows are compounds tested on KB-3-1 (assay: Cytotoxic Profiling of Annotated Libraries Using Quantitative High-Throughput Screening (AID 1296008; note: nearly all actives have a fitted effect of over 60% in size)). Details: Five cell lines viability, CellTiter-Glo ATP luminescence, 48-72 h; max response: hits give low values.
Method in brief: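 Compounds were pin-transferred onto cells and incubated 48 or 72 hr at 37 degree Celsius, 95% humidity. CellTiter-Glo was added, plates sat 10 min at room temperature, then ATP-coupled luminescence was imaged as the viability read-out.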
% is set by controls: 0 for no effect and ±100 for the full control effect.

Going from `CCN(CC)CCO[C@H]1CC[C@@]2(C)C(=CC[C@@H]3[C@@H]2CC[C@]2(C)C(=O)CC[C@@H]32)C1` to `C[C@]12CCC(=O)C=C1C=C[C@@H]1[C@@H]2CC[C@@]2(C)[C@H]1CC[C@@]2(O)CCC(=O)O`, the max response rises from -11.5% to 17.7%.

Going from `OC(c1ccccc1)(c1ccccc1)C1CN2CCC1CC2` (stereo not given) to `CN1c2ccccc2C(NCCCCCCC(=O)O)c2ccc(Cl)cc2S1(=O)=O` (stereo not given), the max response rises from -22.3% to -15.2%.

First: CCCC(=O)OC(C(Cl)(Cl)Cl)P(=O)(OC)OC (stereo not given)
Second: O=C(O)C(Cl)(Cl)Cl
The max response of the first is higher: -2.33% for the first, -15.3% for the second.

Going from `C[C@@H]([C@H](O)c1ccccc1)N(C)C` to `Cc1ccccc1-n1c(CF)nc2ccc(N)cc2c1=O`, the max response falls from 3.96% to -0.0685%.

First: O=C1C=C2C=C[C@@H]3C[C@@]2(O1)[C@H]1CCCCN31
Second: O=C1CCCCC1CN1CCCCC1 (stereo not given)
The max response of the first is lower: -12.4% for the first, 4.12% for the second.

Compared with `CCOP(=O)(OCC)O/C(=C/Cl)c1ccc(Cl)cc1Cl`, `Cc1cc(C)cc(C(=O)OC2C[C@H]3CC[C@@H](C2)N3C)c1` (stereo not given in full) is lower in max response: 11.5% for the first, -7.52% for the second.

First: [S]=[Sb](=[S])[S][Sb](=[S])=[S]
Second: CNc1ccc(C(=O)CC(O)CCC(C)C2OC(=O)CC(O)CC(=O)CC(O)CC(O)CC(O)CC(O)CC3(O)CC(O)C(C(=O)OC)C(CC(O[C@@H]4O[C@H](C)[C@@H](O)[C@H](N)[C@@H]4O)/C=C/C=C/C=C/C=C/C=C/C=C/C=C/C2C)O3)cc1 (stereo not given in full)
The max response of the first is higher: 2.26% for the first, -0.469% for the second.

With `ClC(Cl)(Cl)Cl` the max response was -1.06%.
